Most compounds without a hit are left out; they make up all but 4.1% or so of the library.
AMA1-RON2 inh = disrupts binding of P. falciparum AMA1 to RON2 | Potency, µM (series often up to 58.2 µM), for inactives: at the top dose activity change, negative = inhibition, usual class: inhibitors | AlphaScreen AMA1-biotinylated RON2 peptide binding | AID 720542 | hit rate 0.2% among 360,000;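 further: 0% = vehicle wells and -100% = peptide control; nearly all actives have a fitted effect of over 45% in size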
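AMA1 (3D7) with his tag at 25 nM final met compounds first, then biotinylated RON2 peptide at 25 nM; detection used donor plus acceptor beads, 10 µg/mL apiece, read by AlphaScreen after 30 min at room temperature.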
AmpC detergent = AmpC beta-lactamase inhibition with detergent present | hit rate 0.041% among 370,000 | P00811 | Potency, µM (highest dose often 114 µM), without a hit: at the highest dose activity change, negative = inhibition, usual class: inhibitors | AmpC hydrolysis of nitrocefin, absorbance 480 nm, 0.01% Triton;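 further: 0% = no-compound wells and -100% = no-enzyme wells; nearly all actives have a fitted effect of over 25% in size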
Target sequence (P00811 whole entry, looked up): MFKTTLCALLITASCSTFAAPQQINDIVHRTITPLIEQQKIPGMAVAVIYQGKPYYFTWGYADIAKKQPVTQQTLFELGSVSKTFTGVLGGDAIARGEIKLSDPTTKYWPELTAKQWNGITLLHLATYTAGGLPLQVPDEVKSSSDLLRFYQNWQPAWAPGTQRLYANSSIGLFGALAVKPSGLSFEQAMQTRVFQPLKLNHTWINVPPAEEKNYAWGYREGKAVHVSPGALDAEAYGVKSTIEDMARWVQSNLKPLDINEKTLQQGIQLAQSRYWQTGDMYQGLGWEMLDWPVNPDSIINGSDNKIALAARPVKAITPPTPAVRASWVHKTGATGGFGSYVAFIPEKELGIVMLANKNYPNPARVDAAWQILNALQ
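20 mM phosphate pH 7.0 + 0.01% (detergent screen) or 0.0001% Triton X-100; 5.3 nM AmpC reagent; cpd preinc 15 min RT; nitrocefin (800 uM stock) to start; A480 q20 s × 4 min; Activity was normalised to no-enzyme and no-compound control wells.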
AmpC inh no detg = inhibitors of E. coli AmpC beta-lactamase without detergent. P00811. AmpC nitrocefin hydrolysis, absorbance 480 nm, 0.0001% Triton. Potency, µM (series often up to 57.1 µM), for the others: at the highest dose activity change, negative = inhibition, usual class: inhibitors. hit rate 0.52% among 330,000. AID 485341;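 further: plate controls were no compound for no effect and no enzyme for full effect; nearly all actives have a fitted effect of over 20% in size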
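20 mM phosphate pH 7.0 + 0.01% (detergent screen) or 0.0001% Triton X-100; 5.3 nM AmpC reagent; cpd preinc 15 min RT; nitrocefin (800 uM stock) to start; A480 q20 s × 4 min; Activity was normalised to no-enzyme and no-compound control wells.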
Sm TGR inh = S. mansoni TGR enzyme inhibition; Q962Y6; purified TGR, DTNB reduction, TNB absorbance 405 nm; Potency, µM (titrated, usually from 114 µM), for inactives: top-dose activity change, negative = inhibition, usual class: inhibitors; hit rate 3% among 360,000; AID 485364; further: nearly all actives have a fitted effect of over 60% in size
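TGR 20 nM + NADPH 100 uM (dispensed conc.), cpd preinc 15 min RT; start with NADPH (500 uM addition) then DTNB (15 mM addition). Kinetic TNB absorbance, 405 nm filter. Four-parameter Hill fit across titration.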
FMDV inh = blocks foot and mouth disease virus. FMDV antiviral cell-based qHTS. Potency, µM (highest dose often 57.9 µM), inactives show at the top dose activity change, negative = inhibition, actives largely listed as inhibitors. hit rate 1.2% among 410,000; calls by dose curve; tested in HEK293T cells; further: read-out not given here; nearly all actives have a fitted effect of over 45% in size
* marks the source's active call; other numbers are inactive results; ? = inconclusive; . = not tested or not shown; [ ] = remark or other dose. Unless noted, the call rests on the fitted dose curve; in most records, active means well fitted curve in the direction sought with a large enough effect; inconclusive means small, poorly fitted or top-dose-only effect, or another doubt; inactive means no such curve, though single readings can be large; an effect the other way counts as inactive or inconclusive. Unless noted, on the % scale 0 is the no-effect control and ±100 the full control effect; potency means the concentration at half of the fitted maximal effect.

SMILES | AMA1-RON2 inh | AmpC detergent | AmpC inh no detg | Sm TGR inh | FMDV inh
COc1cccc(C2CC(c3ccc(F)cc3)Nc3nc(N)nn32)c1 (centres undefined) | -4.2% | -11.5% | 39.8µM* | 0.6% | -19.9%
Cc1c(N=C2C=CC(=O)c3ccccc32)c(=O)n(-c2ccccc2)n1C | -11.4% | -1.4% | -12.9% | 12.6µM* | 35.5µM*
COc1ccc(Cl)cc1N1C(=O)c2cccnc2C1=O | 6.9% | ? | -1.1% | 0.8% | 3.6%
COC(=O)/C(=C\c1ccc([N+](=O)[O-])o1)NC(=O)c1ccccc1 | -4.0% | -4.0% | -15.5% | ? | -4.4%
CCSc1ccccc1C(=O)N1CCCC1 | -10.8% | 4.5% | -4.5% | 0.3% | 3.8%
c1ccc(-c2csc3ncnc(NCc4ccccn4)c23)cc1 | 143.7% | -1.9% | 4.2% | -13.0% | 15.8µM*
N#Cc1ccc(Oc2nc(C#N)cc(-c3ccccc3)n2)cc1 | 24.8% | -8.6% | -25.2% | 1.7% | 11.2µM*
Cc1c(C(c2ccc(O)cc2)c2c(C)n(C)n(-c3ccccc3)c2=O)c(=O)n(-c2ccccc2)n1C | 0.1% | 11.7% | -28.5% | -11.1% | -16.3%
CNc1oc(-c2ccccc2F)nc1S(=O)(=O)c1ccc(C)cc1 | 6.4% | -3.4% | -47.8% | 14.1µM* | 6.2%
O=[N+]([O-])c1ccc2[nH]c(=S)sc2c1 | 40.7% | . | . | . | ?
NC(=S)NN=C1c2ccccc2-c2cc(Br)ccc21 | 6.8% | . | . | . | ?
Nc1c(C(=O)Nc2ccccc2F)sc2nc(-c3ccco3)ccc12 | 47.8% | 2.0% | -29.0% | 2.82µM* | ?
CS(=O)(=O)c1ccc(C(=O)OCC(=O)NC(=O)C2COc3ccccc3O2)cc1[N+](=O)[O-] (centres undefined) | -4.9% | . | -29.9% | . | 0.4%
O=C(CSc1c2c(nc3ccc(Cl)cc13)CCCC2)N1CCN(C(=O)c2ccco2)CC1 | 19.7% | . | . | . | 25.1µM*
CCOc1ccccc1NC(=O)CN1C(=O)C2(SCC(=O)N2c2cccc(F)c2)c2ccccc21 (centres undefined) | . | -0.4% | . | 26.6% | -26.5%
S=C(NCc1ccncc1)Nc1ccccc1 | 43.2% | -6.5% | 1.8%[2.29 µM] | -29.7% | 13.0%
O=C(O)CCc1ccc(-c2ccc(Cl)cc2)n1CC(=O)O | -3.7% | -18.7% | -25.9% | 44.7µM* | .
CCOC(=O)C1=CC[C@@H](c2ccco2)N(S(=O)(=O)c2ccc(C)cc2)[C@H]1C(=O)OCC | -11.3% | 3.3% | 44.3% | 31.6µM* | 78.3%
COc1cccc(CN2CCCC(c3nc(C)ncc3-c3ccc(F)cc3)C2)c1OC (centres undefined) | . | . | . | . | -9.6%
COc1ccc(N(C(C)C(=O)NCc2ccco2)S(C)(=O)=O)cc1 (centres undefined) | 18.0% | -2.4% | 0.9% | 25.1µM* | -4.1%
O=[N+]([O-])C1C(c2ccccc2)C12c1ccccc1-c1ccccc12 (centres undefined) | -8.4% | . | . | . | 14.1µM*
CN(CCO)C(=O)c1cn(C2CCCN(Cc3cccc4ccccc34)C2)nn1 (centres undefined) | . | . | . | . | -5.8%
COc1ccc(CC(=O)Nc2sc3c(c2C(N)=O)CCCC3)cc1 | 2.4% | -5.4% | -14.6% | -14.9% | -13.5%
Cc1cc(/C=C2\C(=O)NC(=O)N(c3ccccc3F)C2=O)c(C)n1-c1cc(C(=O)O)cc(C(=O)O)c1 | 0.0% | 0.5% | -19.1% | 8.91µM* | -17.4%
CCc1ccc(NC(=O)CSc2nc(-c3cccc(OC)c3)nc3c2Cc2c(CO)cnc(C)c2O3)cc1 | . | 13.9% | . | ? | -4.9%
SMILES | AMA1-RON2 inh | AmpC detergent | AmpC inh no detg | Sm TGR inh | FMDV inh
CC(C)Sc1nnc(-c2ccc(S(=O)(=O)N3CCOCC3)cc2)n1C | 6.8% | 4.0% | 9.5% | 50.1µM* | -3.7%
Cc1ccccc1-c1nc(CS(=O)(=O)CC(=O)NC2CCCCC2C)c(C)o1 (centres undefined) | -7.8% | -13.9% | 45.2% | ? | -2.1%
Cn1nc(C(C)(C)C)cc1C(=O)NCc1cc(F)cc2c1OCOC2 | 0.2% | 3.4% | 29.5% | 24.5% | 12.6µM*
CCC1=C(c2ccc(C)cc2)S(=O)(=O)N=C1N1CCC(C(=O)NCCc2cccc(OC)c2)CC1 | . | 17.2% | . | 4.9% | -15.8%
Cc1ccc(CNc2ccc(O)cc2)cc1 | 31.0% | -14.2% | -26.7% | 11.2µM* | 19.7%
NS(=O)(=O)c1ccc(-c2ccc(C=C3C(=O)NC(=O)NC3=O)o2)cc1 | 9.2% | -9.3% | -18.3% | ? | 3.8%
CCOc1ccccc1CNC(=O)Cn1cc2c(n1)-c1c(oc(C(=O)N3CCCC3)c1C)CC2 | . | 14.0% | . | -23.1% | ?
OC1(c2ccc3c(c2)CN(Cc2ccccn2)CCO3)CCN(c2ccccc2F)CC1 | . | . | . | . | -7.6%

From PubChem BioAssay
